Test results as given in PubChem BioAssay.
The source made the active and inactive calls.

How the values were obtained:
Albumin (Bos taurus) = Albumin (Bos taurus) (UniProt P02769); assay: compounds binding labelled BSA control protein – biochemical, small-molecule microarray, Alexa647 label, 635/667 nm fluorescence, artefact control for SMM control protein annotation, profiling panel (AID 1118); details: BSA-A647 binding, fluorescence 635 nm, higher = more signal;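 note: score merges 667 nm emission intensity and signal-to-noise per printed compound spot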
Chain of Albumin (Bos taurus) (P02769 whole entry, looked up): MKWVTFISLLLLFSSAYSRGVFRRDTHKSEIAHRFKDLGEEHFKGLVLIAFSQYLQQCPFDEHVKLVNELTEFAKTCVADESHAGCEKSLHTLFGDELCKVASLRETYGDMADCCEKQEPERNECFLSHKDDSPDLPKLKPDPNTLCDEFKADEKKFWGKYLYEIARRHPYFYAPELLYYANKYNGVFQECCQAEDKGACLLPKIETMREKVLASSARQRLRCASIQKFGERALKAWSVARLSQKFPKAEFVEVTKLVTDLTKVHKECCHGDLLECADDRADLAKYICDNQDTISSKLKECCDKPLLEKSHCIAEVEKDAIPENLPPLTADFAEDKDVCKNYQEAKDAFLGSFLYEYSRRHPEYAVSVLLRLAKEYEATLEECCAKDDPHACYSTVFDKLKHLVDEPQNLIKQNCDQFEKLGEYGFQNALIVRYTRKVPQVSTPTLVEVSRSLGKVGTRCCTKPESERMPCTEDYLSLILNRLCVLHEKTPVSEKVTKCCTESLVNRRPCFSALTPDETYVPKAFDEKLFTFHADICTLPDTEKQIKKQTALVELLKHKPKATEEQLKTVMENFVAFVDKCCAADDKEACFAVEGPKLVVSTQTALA

[1] = probe aXIP binding to arrayed compounds – biochemical, NeuroSMM set, 635/667 nm fluorescence, primary screen (AID 1119); details: small-molecule microarray, higher = more signal, called active from +8 up or from −8 down;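 note: probe is the protein aXip251-270 applied at 1 µg/mL to compound-printed slides; binding of probe to printed compounds measured as 667 nm fluorescence plus signal to noise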
[2] = probe aNOTCH3 binding on compound microarray – biochemical, small-molecule microarray, 635/667 nm fluorescence, primary screen (AID 1120); details: higher = more signal;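 note: probe is a biotin-tagged antibody raised against NOTCH3 rather than NOTCH3 protein; score merges spot fluorescence near 667 nm with spot signal to noise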
[3] = probe aNOTCH2 binding on compound microarray – biochemical, small-molecule microarray, 635/667 nm fluorescence, primary screen (AID 1121); details: higher = more signal;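 note: score merges feature fluorescence read at 667 nm with its signal to noise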
[4] = molecular target: Carbonic anhydrase 2 (Homo sapiens) (UniProt P00918); assay: compounds binding carbonic anhydrase 2 – biochemical, small-molecule microarray, Alexa647-labelled CAII, profiling panel (AID 1122); details: CAII-A647 binding fluorescence, higher = more signal
[5] = COS7 lysate on small-molecule microarray, probe aHis, 635 nm (AID 1123); details: COS7 cell lysate, fluorescence, higher = more signal;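 note: z-score combines 667nm fluorescence intensity with signal-to-noise per printed compound spot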
[6] = probe aLAP1 signal on lysate-treated microarray – cell lysate, small-molecule microarray, COS7 lysate, primary screen (AID 1124); details: probe aLAP1, fluorescence, higher = more signal;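 note: lysate comes from COS7 cells expressing LAP1 and is applied at 0.3 µg/mL; score merges spot fluorescence near 667 nm with signal-to-noise over triplicate slides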
Sam68 (KHDRBS1) = assay: compounds binding KHDRBS1 protein – biochemical, small-molecule microarray, 635 nm fluorescence, primary screen (AID 1125); details: higher = more signal;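 note: score merges 667 nm channel intensity with signal to noise over triplicate slides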
[7] = test system: Chordin-like protein 2 (CHRDL2); assay: compounds binding chordin-like 2 – biochemical, small-molecule microarray, 635 nm fluorescence, primary screen (AID 1126); details: fluorescence 635 nm, higher = more signal;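 note: printed compound slides probed with Chrdl2 protein at 4 µg/mL for 1 h at 4 C; score merges 667 nm emission intensity with signal to noise over three replicate slides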
[8] = molecular target: Concanavalin-A (Canavalia ensiformis) (UniProt P02866); assay: compounds binding concanavalin A lectin – biochemical, small-molecule microarray, Alexa647 label, 635 nm, artefact control for SMM control protein annotation, primary screen (AID 1127); details: ConA-A647 binding fluorescence, higher = more signal;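 note: z combines 667 nm emission intensity with signal-to-noise across three replicate slides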
Chain of Concanavalin-A (Canavalia ensiformis) (P02866 whole entry, looked up): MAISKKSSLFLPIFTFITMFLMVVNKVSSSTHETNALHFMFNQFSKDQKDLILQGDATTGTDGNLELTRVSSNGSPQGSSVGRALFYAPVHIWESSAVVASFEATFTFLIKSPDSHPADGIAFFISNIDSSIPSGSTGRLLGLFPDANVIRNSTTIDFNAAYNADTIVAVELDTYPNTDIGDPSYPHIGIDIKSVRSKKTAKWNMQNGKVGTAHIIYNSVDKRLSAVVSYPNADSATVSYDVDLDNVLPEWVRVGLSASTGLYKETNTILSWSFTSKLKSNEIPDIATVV

[9] = compounds binding Alexa647 anti-His antibody – biochemical, small-molecule microarray, 635 nm fluorescence, artefact control for SMM control protein annotation, primary screen (AID 1128); details: higher = more signal;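 note: score merges feature fluorescence with signal-to-noise for each printed compound spot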
[10] = test system: Human papillomavirus type 1a E7 protein (residues 1-88); assay: HPV1a E7 small-molecule binders, primary screen, biochemical, small-molecule microarray, residues 1-88, 635 nm (AID 1129); details: small-molecule microarray binding, fluorescence 635 nm; higher = more signal
[11] = molecular target: Focal adhesion kinase 1 (Homo sapiens) (UniProt Q05397); assay: PTK2 protein binding on printed compound slides – biochemical, small-molecule microarray, 635/667 nm fluorescence, BSA, DTT, primary screen (AID 1130); details: 635 nm fluorescence, higher = more signal;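 note: composite of spot emission at 667 nm and signal to noise over triplicate slides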
Chain of Focal adhesion kinase 1 (Homo sapiens) (Q05397 whole entry, looked up): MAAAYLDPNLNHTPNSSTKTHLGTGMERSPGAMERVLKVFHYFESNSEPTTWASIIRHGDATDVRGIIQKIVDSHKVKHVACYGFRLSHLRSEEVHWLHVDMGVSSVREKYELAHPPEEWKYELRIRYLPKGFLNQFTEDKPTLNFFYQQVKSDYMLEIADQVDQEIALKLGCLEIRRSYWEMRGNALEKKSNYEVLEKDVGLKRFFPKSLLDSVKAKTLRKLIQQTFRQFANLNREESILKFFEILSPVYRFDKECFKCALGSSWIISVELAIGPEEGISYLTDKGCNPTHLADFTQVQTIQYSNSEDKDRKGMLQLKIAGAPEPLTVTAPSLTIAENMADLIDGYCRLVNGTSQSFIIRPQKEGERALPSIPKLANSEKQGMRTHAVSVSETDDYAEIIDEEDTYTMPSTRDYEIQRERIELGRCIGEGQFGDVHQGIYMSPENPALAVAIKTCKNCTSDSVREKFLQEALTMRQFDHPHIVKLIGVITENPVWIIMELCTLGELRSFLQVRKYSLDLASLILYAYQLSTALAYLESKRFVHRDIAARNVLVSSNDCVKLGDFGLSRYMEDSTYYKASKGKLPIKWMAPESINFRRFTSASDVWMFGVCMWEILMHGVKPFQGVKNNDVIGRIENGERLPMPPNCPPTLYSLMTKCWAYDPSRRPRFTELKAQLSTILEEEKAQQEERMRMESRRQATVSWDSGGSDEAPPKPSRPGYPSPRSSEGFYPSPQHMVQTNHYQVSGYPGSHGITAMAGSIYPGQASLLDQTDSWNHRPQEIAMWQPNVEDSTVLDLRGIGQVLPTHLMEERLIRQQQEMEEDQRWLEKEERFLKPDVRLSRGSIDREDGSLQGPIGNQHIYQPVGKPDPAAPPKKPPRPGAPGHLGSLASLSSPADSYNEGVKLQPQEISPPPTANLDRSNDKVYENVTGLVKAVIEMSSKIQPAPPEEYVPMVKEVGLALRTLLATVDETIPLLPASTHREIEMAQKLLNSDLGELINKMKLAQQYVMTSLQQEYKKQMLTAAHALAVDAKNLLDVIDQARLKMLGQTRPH

[12] = test system: Fibrinogen (Alexa647-labelled); assay: Alexa647-fibrinogen binding to printed small molecules – biochemical, small-molecule microarray, 635/667 nm fluorescence, artefact control for SMM control-protein annotation, profiling panel (AID 1131); details: fibrinogen-A647 binding fluorescence, higher = more signal;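 note: z-score merges 667 nm fluorescence with per-spot signal-to-noise over triplicate slides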
[13] = molecular target: Follistatin (Homo sapiens) (UniProt P19883); assay: FST protein binding to printed compounds – biochemical, small-molecule microarray, 635/667 nm fluorescence, primary screen (AID 1132); details: 635 nm fluorescence, higher = more signal
Chain of Follistatin (Homo sapiens) (P19883 whole entry, looked up): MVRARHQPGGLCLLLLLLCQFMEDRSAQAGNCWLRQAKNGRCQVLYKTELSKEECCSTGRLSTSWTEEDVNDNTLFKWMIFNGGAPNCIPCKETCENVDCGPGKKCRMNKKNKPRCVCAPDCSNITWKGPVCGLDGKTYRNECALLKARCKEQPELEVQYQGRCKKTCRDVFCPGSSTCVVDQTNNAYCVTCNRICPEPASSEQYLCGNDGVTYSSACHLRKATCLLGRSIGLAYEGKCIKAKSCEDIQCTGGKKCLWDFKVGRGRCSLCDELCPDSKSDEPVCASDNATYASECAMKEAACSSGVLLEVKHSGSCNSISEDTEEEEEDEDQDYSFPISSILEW

[14] = molecular target: Fibroblast growth factor 2 (Homo sapiens) (UniProt P09038); assay: basic fibroblast growth factor binding to printed compounds – biochemical, small-molecule microarray, 635/667 nm fluorescence, primary screen (AID 1133); details: FGF2, fluorescence 635/667, higher = more signal
Chain of Fibroblast growth factor 2 (Homo sapiens) (P09038 whole entry, looked up): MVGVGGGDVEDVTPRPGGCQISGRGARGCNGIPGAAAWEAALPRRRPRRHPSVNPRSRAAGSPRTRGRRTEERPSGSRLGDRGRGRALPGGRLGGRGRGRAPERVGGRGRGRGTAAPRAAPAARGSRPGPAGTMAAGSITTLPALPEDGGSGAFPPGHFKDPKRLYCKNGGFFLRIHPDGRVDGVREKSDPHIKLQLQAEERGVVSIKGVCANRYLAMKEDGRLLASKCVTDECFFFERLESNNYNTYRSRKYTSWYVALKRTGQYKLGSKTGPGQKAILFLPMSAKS

[15] = JC-1 mitochondrial potential readout, lung cancer cells – cell-based, A549, JC-1 fluorescence, basal, 24 h, 100 nL, profiling panel (AID 1138); details: higher = more signal;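 note: A549 lung adenocarcinoma cells under basal conditions with no added stimulus; test concentration not given here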
Lefty1 = Lefty1 protein binding to printed compounds – biochemical, small-molecule microarray, 635/667 nm fluorescence, primary screen (AID 1139); details: fluorescence 635/667, higher = more signal
[16] = test system: wheat germ agglutinin (Triticum aestivum), Alexa647-labelled; assay: Alexa647-WGA lectin binding to printed small molecules – biochemical, small-molecule microarray, 635/667 nm fluorescence, artefact control for SMM control-protein annotation, profiling panel (AID 1140); details: WGA-A647 binding, 635 nm fluorescence, higher = more signal;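 note: score merges 667 nm feature emission with signal to noise over triplicate slides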
[17] = molecular target: Luciferin 4-monooxygenase (Photinus pyralis) (UniProt P08659); assay: inhibition of purified Photinus pyralis luciferase – biochemical, luminescence, purified enzyme, 2006 set, primary screen (AID 1141); details: purified firefly luciferase, SteadyGlo luminescence, 30 min; higher = more signal, called active from +8 up or from −8 down;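 note: cell-free assay with purified firefly luciferase at 100 ng per well in PBS; test concentration not given here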
Chain of Luciferin 4-monooxygenase (Photinus pyralis) (P08659 whole entry, looked up): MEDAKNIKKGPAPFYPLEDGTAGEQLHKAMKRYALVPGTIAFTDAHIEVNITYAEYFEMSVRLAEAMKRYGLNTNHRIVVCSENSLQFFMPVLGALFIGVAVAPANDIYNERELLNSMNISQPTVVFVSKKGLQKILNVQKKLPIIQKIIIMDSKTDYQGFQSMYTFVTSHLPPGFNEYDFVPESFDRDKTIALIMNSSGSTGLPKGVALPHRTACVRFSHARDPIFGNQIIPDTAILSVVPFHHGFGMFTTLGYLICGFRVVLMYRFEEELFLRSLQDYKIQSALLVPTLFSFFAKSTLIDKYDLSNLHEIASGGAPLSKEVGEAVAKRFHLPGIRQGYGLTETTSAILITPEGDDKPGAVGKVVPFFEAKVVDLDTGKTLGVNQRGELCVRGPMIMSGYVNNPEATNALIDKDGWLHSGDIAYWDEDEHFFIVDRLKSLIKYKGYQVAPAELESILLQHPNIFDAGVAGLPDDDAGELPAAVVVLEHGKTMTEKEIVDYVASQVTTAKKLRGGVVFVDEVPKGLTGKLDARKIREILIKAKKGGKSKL

SMILES	composite z-score (Albumin (Bos taurus))	composite Z-score [1]	composite z-score [2]	composite z-score [3]	composite z-score [4]	composite z-score [5]	composite z-score [6]	composite z-score (Sam68 (KHDRBS1))	composite z-score [7]	composite z-score [8]	composite z-score [9]	composite z-score [10]	composite z-score [11]	composite z-score [12]	composite z-score [13]	composite z-score [14]	z-score [15]	composite z-score (Lefty1)	composite z-score [16]	z-score [17]
CC1CC/C=C\[C@H]2OC34C=CCN(CCN5CCOCC5)C(=O)[C@H]3N(CCCO)C(=O)[C@@H]4C2C(=O)O1 (stereo not given in full)	-1.3	0.0485 (inactive)	-0.068	-0.164	0.91	-0.531	0.305	0.0414	-0.727	-0.187	0.549	-1.13	-0.381	-1.22	-0.298	-0.311	-0.296	-0.265	-0.133	0.201 (inactive)
O=C1c2ccccc2[C@@]2(Cc3ccccc3N(Cc3ccccc3)C2=O)[C@H](c2ccc(CO)cc2)N1Cc1ccccc1Cl	0.705	0.0507 (inactive)	-0.279	-0.171	-0.391	-0.222	0.147	-0.633	-0.688	-0.709	-0.743	-1.14	-0.0858	-1.2	-0.465	-0.395	-0.00887	-0.0772	-0.45	1.3 (inactive)
CCCC=C(CCC)[C@@H](NC(=O)c1ccc(C(F)(F)F)cc1)c1ccc(C(F)(F)F)cc1	1.01	-0.523 (inactive)	0.326	0.105	0.205	2.94	-0.0554	1.31	-0.748	1.07	0.549	1.23	0.156	1	0.384	-0.635	2.65	0.131	1.38	2.29 (inactive)
COc1cc(CO)cc(I)c1O[C@H]1C=C(C(=O)NCCO)C[C@@H]2O[C@H]12	-0.39	1.49 (inactive)	-0.0311	-0.0596	0.465	1.07	0.0543	1.3	1.36	1.01	0.426	1.22	0.572	0.4	1.52	2.13	-0.976	1.37	0.308	0.847 (inactive)
COC(=O)[C@@]1(Cc2ccccc2)[C@H]2c3cc(C(=O)N(C)C)n(CCSC(=N)N)c3C[C@H]2CN1C(=O)c1ccccc1	-0.107	1.22 (inactive)	0.0159	0.0591	0.877	0.778	1.63	-1.71	-0.721	-1.36	0.367	0.336	0.117	0.869	-0.239	0.277	0.378	-0.318	0.164	1.13 (inactive)
C[C@@H]1NC(=O)C([C@@H](C)OCc2ccccc2)NC(=O)[C@@]23C(=O)N[C@@H](Cc4ccccc4)C2[C@H](C)[C@@]2(C)O[C@H]2C3/C=C/C/C=C\CNC1=O (stereo not given in full)	-1.17	2.08 (inactive)	-0.222	-0.125	0.61	-0.13	0.0711	-0.503	0.209	-0.928	-0.839	-1.36	-0.526	-0.397	0.0746	0.0742	-0.0956	0.0892	-0.117	0.0545 (inactive)
COc1ccc(NN2C(C(O)c3ccc(I)cc3)C=CC3C(=O)N(C4CCCCC4)C(=O)C32)cc1 (stereo not given)	0.843	0.84 (inactive)	0.394	-0.075	0.444	1.53	0.444	1.32	-0.195	1.1	0.698	1.23	-0.0558	0.951	1.3	0.366	0.119	0.946	1.22	1.29 (inactive)
Cc1ccccc1C(O)C1C=CC2C(=O)N(c3ccccc3)C(=O)C2N1Nc1ccccc1 (stereo not given)	0.944	0.738 (inactive)	0.312	-0.0485	0.781	2.94	0.0139	1.29	-0.147	1.14	1.53	1.25	0.969	1.03	1.3	0.0635	-0.128	0.55	1.33	-0.818 (inactive)
C[N+](C)(C)CCCCNC(=O)[C@H]1C[C@H]2C(=O)N[C@@H](Cc3ccccc3)C(=O)N2[C@H]1c1cccc(OCCO)c1	-1.43	0.466 (inactive)	0.0401	-0.1	0.542	1.71	1.3	0.669	1.5	1.1	2.93	0.566	0.193	0.578	1.48	1.87	-0.243	1.69	-0.4	-0.598 (inactive)
CC1=C([C@H](O)CCc2ccccc2)[C@H](CO)n2c(=O)n(-c3ccccc3)c(=O)n2C1	-0.348	0.51 (inactive)	-0.187	-0.199	-0.3	-0.35	-0.603	-0.308	0.443	-0.0316	-0.56	-0.37	-0.168	-0.178	0.155	0.302	1.18	0.27	-0.137	-0.728 (inactive)
COc1cc(CO)cc(I)c1O[C@H]1C=C(C(=O)NCCO)C[C@@H](NC2CCCCCC2)[C@@H]1O	0.441	-0.228 (inactive)	0.106	-0.161	0.579	-0.103	0.993	1.33	0.714	0.747	0.34	1.14	-0.433	0.794	0.931	1.01	1.88	1.37	0.246	4.69 (inactive)
